Reference: PubChem BioAssay AID686979 (National Center for Advancing Translational Sciences (NCATS), 2013)
Where “and” joins values, the source holds several entries; their conditions need not be identical. Equal entries are not always repeated. The campaign covered roughly 420,000 compounds. About 50,000 (12%) were called active. About 26% were inconclusive and are not listed. Calls come from the whole dose curve; as a rule, active = well fitted inhibition curve with a large enough effect; inconclusive = small, poorly fitted or top-dose-only effect; inactive = flat fitted curve, though single readings scatter. The sample as a whole holds a higher share of actives than the screen did.

assay: qHTS for Inhibitors of human tyrosyl-DNA phosphodiesterase 1 (TDP1): qHTS in cells in presence of CPT; details: chicken DT40 Tdp1-/-;hTDP1 cells + 20 nM CPT, ATP luminescence, 48 h; series mostly up to 46.2 µM; activity change, negative = growth inhibition: at the top concentration; note: nearly all actives have a fitted effect of over 55% in size
Excerpt: Human tyrosyl-DNA phosphodiesterase 1 (TDP1) is a novel repair gene, and we propose to use it as a new target for anticancer drug development. TDP1 is not an essential protein, but under treatment with topoisomerase I poison (camptothecin: CPT), TDP1 works as a critical factor for cell survival. To directly identify novel TDP1 inhibitors active in a cellular environment, we have knocked-out the Tdp1 gene in chicken DT40 cells (Tdp1-/-) and generated a complemented counterpart cells that contains a stable transfection of the human TDP1 gene (Tdp1-/-;hTDP1 cells). For the primary screen, Tdp1-/-;hTDP1 cells will be exposed to small molecules in the presence or absence of CPT, and their growth kinetics will be evaluated after 48 hours by measuring ATP activity. […] The hit compounds will then be evaluated in the presence or absence of CPT using Tdp1-/- cells. […] In tertiary assays, biochemical gel-based assays will be used to assess whether the hit compounds specifically target TDP1. To this end, we have screened this cell line against the MLSMR in two primary screens. In one screen we add CPT and in the other we screen in the absence of CPT; this AID represents the screen where CPT was present. NIH Chemical Genomics Center [NCGC] NIH Molecular Libraries Probe Centers Network [MLPCN] MLPCN Grant: MH095538 Assay Submitter (PI): Yves Pommier, NCI
DT40-hTDP1 cells with 20 nM Camptothecin (add 20 microL of 1 mM CPT stock in 1 L of cell culture medium) were dispensed at 400 cells/5microL/well in tissue culture treated 1536-well white wall/solid bottom assay plates (Greiner Bio-One North America, NC, U.S.A.) using a Multidrop Combi 8 channel dispenser (Thermo Fisher, Waltham, MA, USA). 23 nL compounds and controls were transferred using the pin tool (Kalypsys, San Diego, CA, USA) to the assay plates. The assay plates were then incubated at 37 masculineC for a minimum 48 hr. Three microL of Cell Titer Glo solution was added to the plates and incubated at RT in dark for 30 min. Luminescence was read using ViewLux (Perkin Elmer) with 1 sec exposure slow speed, high gain and 2x binning.
% is set by controls: 0 for no effect and ±100 for the full control effect; potency is the fitted concentration of half-maximal effect.

SMILES | activity change, negative = growth inhibition | Potency
COc1ccc(Br)cc1CNCCc1cccc(Cl)c1 | – | 18.4 µM (active)
CC(Cc1cccs1)NCc1ccc(Cl)cc1 (centres undefined) | -21% (inactive) | –
O=C(Cc1ccccc1[N+](=O)[O-])N1CCN(Cc2ccc3c(c2)OCO3)CC1 | -19.9% (inactive) | –
CCOC(=O)C(O)(c1ccc(NC(=O)c2ccco2)c(OC)c1)C(F)(F)F (centres undefined) | -27.8% (inactive) | –
Cc1cc(C=C2C(=O)NC(=O)NC2=O)c(C)n1-c1ccncc1 | -1.71% (inactive) | –
COc1ccc(N=Cc2c(O)n(C)c(=O)[nH]c2=O)cc1 | 1.34% (inactive) | –
COc1cc2[nH]c(C)c(CCN3CCN(c4ccccc4)CC3)c2cc1OC | – | 7.94 µM (active)
Cc1ccccc1N1C(=O)NC(=O)/C(=C\c2cc(C)n(C)c2C)C1=O | -20.2% (inactive) | –
C#C[C@]1(OC(=O)CCCCCC)CC[C@H]2[C@@H]3CCC4=CC(=O)CC[C@@H]4[C@H]3CC[C@@]21C | 12.4% (inactive) | –
O=C(/C=C/c1cccs1)c1cc(Cl)ccc1OC(=O)N1CCOCC1 | – | 16.4 µM (active)
CCOP(=S)(OCC)C(O)CCCCCn1c(=O)c(F)cn(C2CCCO2)c1=O (centres undefined) | -1.03% (inactive) | –
CC(C)(Cc1c[nH]c2ccc(Cl)cc12)NCCOc1ccccc1OCC1CC1 | – | 21.1 µM (active) and 6.51 µM (active)
CCCCC/C=C\C/C=C\C/C=C\C/C=C\CCCCCC(=O)NCCO | -4.85% [at 4.12 µM] (inactive) | –
O=C(CN1CCCC1=O)NCCc1ccccc1 | 2.72% (inactive) | –
CCOC(=O)CNC(=O)N1Cc2cc(N3CCCCC3)ccc2-n2nncc2C1 | -4.45% (inactive) | –
CCN1c2nc3c(C)cccn3c(=O)c2CC2(C(=O)N(C)C(=O)N(C)C2=O)C1C (centres undefined) | 0.865% (inactive) | –
CC1C(=O)OC2CCN3CC=C(COC(=O)C(C)(O)C1(C)O)C23 (centres undefined) | – | 5.8 µM (active)
COc1ccc(NC(=O)N2CCC3(CC2)OCCO3)c(OC)c1 | 6.26% (inactive) | –
CC=C(C)C(=O)OC1CCN2CC=C(COC(=O)C(O)(C(C)OC)C(C)(C)O)C12 (centres undefined) | -7.32% (inactive) | –
COc1cc(C(=O)N2Cc3ccc(Br)cc3-n3nncc3C2)cc(OC)c1OC | -22.5% (inactive) | –
CCOC(=O)c1c(C)c(C(=O)N2CCC3(CC2)OCCO3)c(C)n1CC | -15.2% (inactive) | –
CCOP(=O)(OCC)C(O)c1ccc(OC)cc1OC (centres undefined) | 5.05% (inactive) | –
CCCC[N+]1(C)C2CC(OC(=O)C(CO)c3ccccc3)CC1C1OC12 (centres undefined) | 12.1% (inactive) | –
Cc1cc(-c2ccc(N)c(C)c2)ccc1N | – | inactive
COc1ccc(-c2cc(NC=O)c3ncc(-c4cc(OC)c(OC)c(OC)c4)n3c2)c(OC)c1 | – | 0.58 µM (active)
CCOC(=O)C1CN(C)CCC1=O (centres undefined) | -17.2% (inactive) | –
CC1C2Cn3c(nc4ccccc43)C1N(C)O2 (centres undefined) | -1.39% (inactive) | –
COCCCNC(=O)CC1C[C@H](C(=O)N2CCCCC2)[C@@]2(CCc3ccccc3)c3[nH]c4ccccc4c3CCN2C1=O (some centres undefined) | – | 23.1 µM (active)
c1cc2c(c(NC3=NCCCS3)c1)CCCC2 | – | inactive
